The values below come from PubChem BioAssay (NCATS).

Molecules are shown by their SMILES. Inconclusive results are not listed. The source made the active and inactive calls. Unless noted, calls come from the whole dose curve; as a rule, active = well fitted curve in the direction sought with a large enough effect; inconclusive = small, poorly fitted or top-dose-only effect, or another doubt; inactive = no such curve, though single readings can be large; an effect the other way counts as inactive or inconclusive.

Assay [1] concerns the target Luciferin 4-monooxygenase (Photinus pyralis) (UniProt P08659). The experiment in a line: Biochemical firefly luciferase enzyme assay for NPC (AID 624030).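 Note: purified P. pyralis luciferase at 10 nM with luciferin and ATP substrate; nearly all actives have a fitted effect of over 70% in size.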 The gist of the method:
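Purified P. pyralis luciferase at 10 nM in 50 mM Tris Acetate (final), luminescence read within 5 minutes of enzyme addition to compounds. Activity normalised to PTC124 versus DMSO; concentration-response curves classed by r2, magnitude and activity.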

Assay [2] can be described thus: S16 Schwann cell PMP22 intronic element firefly luciferase assay (AID 624032). Note: nearly all actives have a fitted effect of over 30% in size. The gist of the method:
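Rat S16 Schwann cells stably carrying firefly luciferase driven by a PMP22 intronic element, in 10% FBS, treated 24 h at 37 C. ONE-Glo luminescence normalized to PTC124 control and DMSO (0%); curves classed by r2, magnitude and activity.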

Assay [3] can be described thus: S16 Schwann cell PMP22 intronic element beta-lactamase assay (AID 624044; calls by dose curve; note: nearly all actives have a fitted effect of over 15% in size). The gist of the method: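 Beta-lactamase reporter under a PMP22 intronic regulatory element in stable S16 rat Schwann cells; 24 h compound exposure. 460 nm blue signal normalized between DMSO (0%) and potassium clavulanate, with 535 nm FRET tracking viability; curves classed by r2 and response.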

A further assay concerns ATS95. The experiment in a line: qHTS profiling for inhibitors of Plasmodium falciparum proliferation (AID 504749). Note: nearly all actives have a fitted effect of over 60% in size. Note: potency is the fitted concentration of half-maximal effect. As to conditions: P. falciparum in erythrocytes, SYBR Green DNA, 72 h; series mostly up to 12.8 µM. The essentials: (§1)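 SYBR Green fluorescence (ex 485 nm, em 535 nm) reports parasite DNA after 72 h compound exposure of infected red cells at 0.3% parasitemia, 2.5% hematocrit; signal normalized to 0.29 uM artemisinin and vehicle wells.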
A general note: In qHTS, concentration-response curves come from the screen itself.

The test system of another assay is CP201. Described as above. As to conditions: P. falciparum in erythrocytes, SYBR Green DNA, 72 h; series mostly up to 12.8 µM. The gist of the method: as §1
Another assay deals with CP237. The description is as above. As to conditions: P. falciparum in erythrocytes, SYBR Green DNA, 72 h; series mostly up to 12.8 µM. The gist of the method:
as §1

The next assay has as its system CP247. The description is as above. As to conditions: P. falciparum in erythrocytes, SYBR Green DNA, 72 h; series mostly up to 12.8 µM. The essentials: as §1
For a further assay, the system named is CP260. The assay is described as above. As to conditions: P. falciparum in erythrocytes, SYBR Green DNA, 72 h; series mostly up to 12.8 µM. The essentials: as §1
For another assay, the system named is CP262. Described as above. As to conditions: P. falciparum in erythrocytes, SYBR Green DNA, 72 h; series mostly up to 12.8 µM. The gist of the method: as §1
A further assay relates to CP265. The assay is described as above. As to conditions: P. falciparum in erythrocytes, SYBR Green DNA, 72 h; series mostly up to 12.8 µM. The essentials: as §1
The next assay concerns CP269. Described as above. As to conditions: P. falciparum in erythrocytes, SYBR Green DNA, 72 h; series mostly up to 12.8 µM. The gist of the method: as §1
A further assay deals with CP291. Described as above. As to conditions: P. falciparum in erythrocytes, SYBR Green DNA, 72 h; series mostly up to 12.8 µM. The gist of the method: as §1
The subject of the next assay is CP305. The assay is described as above. As to conditions: P. falciparum in erythrocytes, SYBR Green DNA, 72 h; series mostly up to 12.8 µM. The essentials: as §1
A further assay concerns CP325. The assay is described as above. As to conditions: P. falciparum in erythrocytes, SYBR Green DNA, 72 h; series mostly up to 12.8 µM. The essentials:
as §1

The next assay concerns CP329. The assay is described as above. As to conditions: P. falciparum in erythrocytes, SYBR Green DNA, 72 h; series mostly up to 12.8 µM. The essentials: as §1
In a further assay the test system is DIV14. The assay is described as above. As to conditions: P. falciparum in erythrocytes, SYBR Green DNA, 72 h; series mostly up to 12.8 µM. The essentials:
as §1

For a further assay, the system named is DIV30. The description is as above. As to conditions: P. falciparum in erythrocytes, SYBR Green DNA, 72 h; series mostly up to 12.8 µM. The essentials:
as §1

The subject of another assay is ICS. The assay is described as above. As to conditions: P. falciparum in erythrocytes, SYBR Green DNA, 72 h; series mostly up to 12.8 µM. The essentials: as §1
The next assay deals with P94_40. The description is as above. As to conditions: P. falciparum in erythrocytes, SYBR Green DNA, 72 h; series mostly up to 12.8 µM. The essentials: as §1
The next assay concerns TAB165. The description is as above. As to conditions: P. falciparum in erythrocytes, SYBR Green DNA, 72 h; series mostly up to 12.8 µM. The gist of the method:
as §1

Chain of Luciferin 4-monooxygenase (Photinus pyralis) (P08659 whole entry, looked up): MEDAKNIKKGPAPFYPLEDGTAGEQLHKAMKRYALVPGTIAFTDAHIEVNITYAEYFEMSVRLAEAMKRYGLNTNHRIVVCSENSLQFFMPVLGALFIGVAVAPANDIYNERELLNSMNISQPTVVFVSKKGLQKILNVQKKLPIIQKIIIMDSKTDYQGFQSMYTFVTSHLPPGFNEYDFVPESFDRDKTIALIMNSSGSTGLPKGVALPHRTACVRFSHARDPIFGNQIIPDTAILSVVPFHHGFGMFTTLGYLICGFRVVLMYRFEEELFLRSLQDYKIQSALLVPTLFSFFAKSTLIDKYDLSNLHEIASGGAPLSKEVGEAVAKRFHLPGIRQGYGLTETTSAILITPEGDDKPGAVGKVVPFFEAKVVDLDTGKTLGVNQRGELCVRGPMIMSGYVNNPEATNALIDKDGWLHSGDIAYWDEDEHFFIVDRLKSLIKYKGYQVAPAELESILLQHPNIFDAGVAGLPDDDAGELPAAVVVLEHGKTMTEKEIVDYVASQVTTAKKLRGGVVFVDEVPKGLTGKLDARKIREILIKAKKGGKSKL

As for `C1CCN2C[C@@H]3C[C@@H](CN4CCCC[C@H]34)[C@H]2C1`, the Potency entry (in assay [1]; in [2]; in assay [3]; with ATS95; with CP201; with CP237) was “inactive” throughout. Further, the Potency entry with CP247, in the assay with CP260, in the assay on CP262, with CP265, with CP269 and with CP291 was “inactive” throughout. Besides, the Potency result with CP305, in the assay on CP325, with CP329, in the assay with DIV14, in the assay on DIV30 and in the assay on ICS was “inactive” each time. The Potency result in the assay on P94_40 and in the assay with TAB165 was “inactive” each time.

With `C=C1c2c(Cl)ccc(O)c2C(O)=C2C(=O)[C@@]3(O)C(O)=C(C(N)=O)C(=O)[C@@H](N(C)C)[C@@H]3[C@@H](O)[C@H]12`, the Potency entry (in assay [2]; in [3]; with ATS95; in the assay on CP201; in the assay with CP247; with CP262) was “inactive” in each case. For the same compound, the Potency result in the assay on CP265, in the assay on CP269, in the assay on CP291, with CP305, in the assay on CP325 and in the assay on CP329 was “inactive” in each case. Besides, the Potency entry with DIV14, in the assay on DIV30 and with P94_40 was “inactive” each time.

Consider `CC(C)(C)NC[C@@H](O)COc1ccccc1C1CCCC1`, for which the Potency result in [1] and in [3] was “inactive” in each case. The Potency was 3.55 µM (active) with ATS95; 3.55 µM (active) with CP237; 3.16 µM (active) in the assay with CP260; 5.73 µM (active) in the assay with CP269; 4.05 µM (active) with CP291; 4.55 µM (active) with CP325. Besides, the Potency in the assay with DIV14 was 2.03 µM (active); with DIV30, 5.73 µM (active); with ICS it was 1.41 µM (active); with P94_40, 3.98 µM (active); in the assay with TAB165, 3.55 µM (active).

Regarding `C[C@H]1CS(=O)(=O)CCN1/N=C\c1ccc([N+](=O)[O-])o1`, the Potency result (in assay [1]; in assay [2]; in [3]; in the assay with ATS95; in the assay with CP201; in the assay on CP237) was “inactive” throughout. In addition, the Potency entry with CP247, in the assay with CP262, with CP265, with CP269, with CP291 and in the assay on CP305 was “inactive” throughout. The Potency entry in the assay on CP325, in the assay on CP329, in the assay on DIV30, in the assay on ICS, in the assay on P94_40 and in the assay on TAB165 was “inactive” each time.

Consider `CC(=C(CCOP(=O)(O)O)SC(=O)c1ccccc1)N(C=O)Cc1cnc(C)nc1N`, for which the Potency result (in [2]; in assay [3]; with ATS95; in the assay on CP201; with CP237; in the assay on CP247) was “inactive” in each case. Besides, the Potency result in the assay on CP260, in the assay on CP262, with CP265, with CP269, with CP291 and in the assay on CP305 was “inactive” throughout. Further, the Potency entry with CP325, in the assay on CP329, in the assay with DIV14, with DIV30, in the assay with ICS and in the assay with P94_40 was “inactive” each time. Moreover, the Potency result in the assay with TAB165 is “inactive”.

As for `COc1cc(N)c(Cl)cc1C(=O)N[C@H]1CCN(CCCOc2ccc(F)cc2)C[C@H]1OC`, the Potency result in assay [1] and in [3] was “inactive” in each case. Also, the Potency in the assay on CP260 is 3.16 µM (active); with CP262, 3.61 µM (active); in the assay on CP265, 3.98 µM (active); in the assay on P94_40, 3.16 µM (active); in the assay with TAB165, 3.55 µM (active).

For the compound `O[C@@](CCN1CCCC1)(c1ccccc1)C1CCCCC1`, the Potency entry (in [1]; in [2]; in [3]; in the assay with CP237; in the assay on CP260; with CP262) was “inactive” throughout. The Potency entry in the assay on CP269 and in the assay with CP291 was “inactive” each time. The Potency in the assay with DIV14 was 2.87 µM (active).

Regarding `COC(=O)C1=C(C)NC(C)=C(C(=O)OC(C)C)[C@H]1c1cccc2nonc12`, the Potency result (in assay [1]; in [3]; in the assay with CP265; in the assay on DIV30) was “inactive” each time. In addition, in the assay on ICS, the Potency is 3.55 µM (active).
